Most compounds without a hit are left out; they make up all but 4.2% or so of the library.
uPA surface inh – inhibitors of cell surface uPA generation; cell surface uPA generation assay, qHTS; Potency, µM (titrated, usually from 38.3 µM), actives largely listed as inhibitors; hit rate 0.31% among 330,000; active = well fitted inhibition curve with a large enough effect; inconclusive = small, poorly fitted or top-dose-only effect; inactive = no such curve, though single readings can be large or run the other way; tested in mouse RAW 264.7 cells; also: nearly all actives have a fitted effect of over 55% in size
TCR act – activators of T cell receptors. primary human leukocytes, anti-CD3, IL-2 HTRF, 48 h. Potency, µM (highest dose often 9.22 µM), actives largely listed as activators. 330,000 tested, under 10 active. AID 504894
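Compounds are tested in HTS on primary human leukocytes co-incubated with a-CD3 beads for 48 hr. IL-2 output is measured by time-resolved FRET.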
Sfp inh – blocks B. subtilis Sfp PPTase activity | Biochemical Sfp PPTase activity, qHTS | Potency, µM, most hits filed as inhibitors | hit rate 3.5% among 310,000 | Q9F4F7;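 also: the enzyme is Sfp with the accession as filed and its product quenches rhodamine fluorescence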
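Compounds were incubated with enzyme (final 15 nM) for 15 min at room temperature before substrate addition started the reaction. Fluorescence at 525 nm excitation, 598 nm emission was recorded immediately and after 30 minutes.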
ClpP mod – qHTS Assay for Activators of ClpP. Potency, µM (top dose mostly 57.5 µM). purified B. subtilis ClpP, FRET peptide cleavage, 20 min. hit rate 1.9% among 340,000; active = well fitted falling curve with a large enough effect; inconclusive = small, poorly fitted or top-dose-only effect; inactive = no such curve, though single readings can be large or run the other way; also: the source files actives as falling curves though it sought activators and does not explain the sign; nearly all actives have a fitted effect of over 65% in size
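ClpP 10 microg/mL final, pH 8 Tris/KCl buffer with BSA, glycerol, Tween-20; compound pinned in; FRET-FV substrate; RT 20 min; Ex320/Em430; ΔFRET vs ADEP 5.8 microM, DMSO, no enzyme.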
Numbers stand for hits. Unless noted, calls follow the shape of the dose curve; as a rule, active = well fitted curve in the direction sought with a large enough effect; inconclusive = small, poorly fitted or top-dose-only effect, or another doubt; inactive = no such curve, though single readings can be large; an effect the other way counts as inactive or inconclusive.

Screening CCC(C(=O)Nc1cc(C(F)(F)F)ccc1Cl)n1nc(C)c2sc3ccccc3c2c1=O (configuration not stated) returned ClpP mod inactive.
COc1ccc(C(=O)O/N=C(\N)c2ccccc2)c(OC)c1 was read as uPA surface inh 4µM, TCR act inactive, Sfp inh inactive and ClpP mod inactive.
`CC(=Nc1ccccc1)c1sc2ccccc2c1O` gave uPA surface inh inactive, TCR act inactive, Sfp inh inactive and ClpP mod inconclusive.
`Cc1ccc([C@H]2C[C@H](n3cc(C4CC4)nn3)[C@@H](O)CN2C(=O)C2CCCCC2)cc1` gave ClpP mod inactive.
CN(C)c1ccc(N=Nc2cccc3ccoc23)cc1 was read as uPA surface inh inactive, TCR act inactive, Sfp inh 45µM and ClpP mod inactive.
For CC12Cc3ccc4ccccc4c3C=C1C[N+](C)(C)C2 (configuration not stated) the results were uPA surface inh inactive, TCR act inactive, Sfp inh inactive and ClpP mod inactive.
For Cc1cccc(NC(=O)C2CC(=O)n3cnnc3S2)c1 (configuration not stated) the results were uPA surface inh inactive, TCR act inactive, Sfp inh 28.2µM and ClpP mod inactive.
O=C(/C=C/c1ccco1)NCc1ccco1 was read as uPA surface inh inactive, TCR act inactive and Sfp inh inactive.
O=C(Cc1ccc(OCCc2ccccc2)cc1)NO was read as ClpP mod inactive.
`O=C(CN1CCN(c2ccccc2)CC1)c1ccc2cc[nH]c2c1` gave uPA surface inh inactive, TCR act inactive, Sfp inh inconclusive and ClpP mod inconclusive.
CCN(CC)CC(=O)Nc1c(C)cccc1C was read as uPA surface inh inactive, TCR act inactive, Sfp inh inactive and ClpP mod inactive.
CC(C)n1nc(C(=O)Oc2ccc(Cl)cc2)c2ccccc2c1=O was read as uPA surface inh inactive, TCR act inactive, Sfp inh inconclusive and ClpP mod 18µM.
Screening COc1ccc2noc3c2c1C(=O)c1ccccc1-3 returned uPA surface inh 10µM, TCR act inactive and ClpP mod inactive.
`O=C(NCc1ccc(F)cc1)C1CCN(S(=O)(=O)c2ccc3c(c2)CCCN3C(=O)C2CCC2)CC1` gave ClpP mod inactive.
Screening Cc1cc(C)nc(Sc2ncnc3sc4c(c23)CCC4)n1 returned uPA surface inh inactive, TCR act inactive, Sfp inh inactive and ClpP mod 12.6µM.
COc1cccc(C2=CC(c3ccc(C)cc3)n3ncnc3N2)c1 (configuration not stated) was read as Sfp inh inactive.
O=C(c1cccc(S(=O)(=O)N2CCCC2)c1)N1CCCC(C(F)(F)F)C1 (configuration not stated) was read as uPA surface inh inactive, TCR act inactive and ClpP mod 28.2µM.
`Cc1ccc(N/N=C/c2c(O)cc(C)oc2=O)cc1` gave uPA surface inh inactive, TCR act inactive, Sfp inh 56µM and ClpP mod inactive.
CC(=O)c1ccc(NC(=O)Cn2cc(S(=O)(=O)Cc3ccccc3Cl)c3ccccc32)cc1 was read as ClpP mod inactive.
`Cc1ccc(Cn2c(C(C)Nc3nc(-c4ccc(F)cc4)cs3)nc3cc(C(F)(F)F)ccc32)cc1` (configuration not stated) gave uPA surface inh inactive, TCR act inactive and ClpP mod inactive.
For OCC[C@@H]1C[C@H](O)[C@@H](O)[C@]2(OCCc3cc(C(F)(F)F)ccc32)O1 the results were ClpP mod inactive.
CCOC(=O)c1nc(N)c(=O)n(-c2ccc(C)cc2)n1 was read as uPA surface inh inactive, TCR act inactive, Sfp inh inactive and ClpP mod inactive.
For CC(C)(C)CCN1CCC(CN2CCNC2=S)CC1 the results were ClpP mod inactive.
CCCCCCCn1c2c(c(=N)c3ccccc31)CCC2 was read as uPA surface inh inactive, TCR act inactive, Sfp inh 50µM and ClpP mod inactive.
For Cc1ccsc1/C=N/Nc1ncnc2nc[nH]c12 the results were uPA surface inh inactive, TCR act inactive, Sfp inh 50µM and ClpP mod inactive.
c1n[nH]c(NC2=NCCC2)n1 was read as uPA surface inh inactive, TCR act inactive, Sfp inh 44.7µM and ClpP mod inactive.
`CC(=O)c1c(C)[nH]c(C(=O)COc2ccc3ccc(=O)oc3c2)c1C` gave uPA surface inh inactive, TCR act inactive and ClpP mod 32µM.
CN1CCN(S(=O)(=O)c2ccc(NC(=S)NC(=O)c3ccccc3)cc2)CC1 was read as uPA surface inh inactive, TCR act inactive, Sfp inh inconclusive and ClpP mod inactive.
`CCOC(=O)c1cccnc1SCc1cc(=O)n2ccccc2n1` gave TCR act inactive, Sfp inh inactive and ClpP mod 32µM.
COc1ccc(NC(=O)CSc2nnnn2C)c([N+](=O)[O-])c1 was read as uPA surface inh inactive, TCR act inactive and Sfp inh inactive.
`CCCCOC(=O)c1ccc(-n2nnc3c(sc4nc(C)cc(C)c43)c2=O)cc1` gave ClpP mod inactive.
Screening CSc1c(CC(=O)Nc2ccccc2)n(C)c2ccccc12 returned uPA surface inh inconclusive, Sfp inh inactive and ClpP mod inactive.
Screening Cc1ccc(C2=CC(=O)C[C@H](c3ccc(F)cc3)C2)cc1 returned uPA surface inh inactive, TCR act inactive and ClpP mod inactive.
Screening CCn1c(O)c(/C=N/n2cnnc2)sc1=S returned uPA surface inh inactive, TCR act inactive, Sfp inh 45µM and ClpP mod inactive.
`O=C(/C=C/c1ccc(F)cc1)NC(=S)N1CCCCC1c1cccnc1` (configuration not stated) gave uPA surface inh inactive, TCR act inactive and Sfp inh 50µM.
`COc1cc2c(cc1OC)CN(c1ccc(-c3ccccc3OC)nn1)CC2` gave uPA surface inh inactive, TCR act inactive, Sfp inh inactive and ClpP mod inactive.
Screening COc1ccc(C2N(Cc3ccccc3)CC(=O)N2/N=C(\C)c2ccccc2)cc1 (configuration not stated) returned uPA surface inh inactive, TCR act inactive, Sfp inh inactive and ClpP mod 16µM.
Screening CC1=C(c2ccc(C)c(C)c2)S(=O)(=O)N=C1N1CCC(C(=O)NCCc2ccc(Cl)cc2)CC1 returned ClpP mod inactive.
For COc1ccc2oc(C(=O)OCC(=O)NC(C)(C#N)C3CC3)c(C)c2c1 (configuration not stated) the results were uPA surface inh inactive, TCR act inactive and ClpP mod 32µM.
O=C(COc1ccc(/C=C\[N+](=O)[O-])cc1)N1CCOCC1 was read as uPA surface inh inactive, TCR act inactive, Sfp inh 40µM and ClpP mod inactive.
`CCCCCc1nc(N)c(C#N)c(-c2ccco2)c1CCCC` gave uPA surface inh inactive, TCR act inactive, Sfp inh inactive and ClpP mod 25µM.

Screening results deposited in PubChem by National Center for Advancing Translational Sciences (NCATS).
